Hit rate of the full screen: of about 63,000 compounds, about 1,100 (1.7%) were called active. The sample as a whole holds a higher share of actives than the screen did. Potency and affinity values are given separately. A number with no mark means an inactive call. No stated cut-off is given here; in the data, active means cytotoxicity above about 50%; inactive means the rest.
Assay: HPDE-C7 pancreatic duct cell viability loss – fluorescence, HTS (AID 430);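 further: cells exposed to compound for 48 hours before viability readout; 0% = vehicle and 100% = reference cytotoxic drug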
Conditions: HPDE-C7 pancreatic duct cells viability, at 10 µM, active compounds read high

Structure (SMILES) | cytotoxicity
CCOC(=O)CC(=O)CSc1nc2sc(C)cc2c(=O)n1Cc1ccco1 | -13.3%
Cc1cc(N2CCN(c3ccccc3)CC2)n2c(n1)nc1ccccc12 | -8.6%
CC(=O)c1c(C)nc(-c2ccc3c(c2)OCO3)n1O | -6.2%
CCCCNc1ncnc2c1cnn2-c1ccc(Cl)cc1 | 72.3% (active)
CSc1ccc(NC(=O)CC(C)=O)cc1 | -11.5%
O=C1c2ccccc2C(=O)N1Cc1ccco1 | -1.5%
Cc1nnc(SCC(=O)Nc2ncc(Cc3ccc(F)cc3)s2)n1N | -7.7%
CCOC(=O)COc1ccc(S(=O)(=O)NCCC2=CCCCC2)cc1 | 50.3% (active)
COc1ccc(C2C3=C(CC(C)(C)CC3=O)Nc3n[nH]c(C)c32)cc1 (stereo unspecified) | -9.3%
O=C(CSc1nnc(C2COc3ccccc3O2)o1)N1CCCc2ccccc21 (stereo unspecified) | -5.7%
O=C(Nc1ccc(N2CCN(C(=O)c3ccco3)CC2)c(Cl)c1)c1cccs1 | 16.9%
CCCCC(CC)C(=O)Nc1ccccc1C(=O)NC(C)C (stereo unspecified) | 6.3%
CCOC(=O)c1ccc(NC(=O)CCc2nc(-c3ccccc3Cl)no2)cc1 | 74.8% (active)
O=C(Nc1nnc(-c2cccs2)o1)c1cccc(F)c1 | 41.3%
Cc1cccc(Nc2ccccc2C(=O)O)c1C | 3.8%
COc1ccc(-c2nc3ccccc3s2)cc1O | -5.7%
O=C(Nc1ccc(N2CCOCC2)cc1)Nc1ccc2nc(-c3ccco3)c(-c3ccco3)nc2c1 | 76.2% (active)
FC(F)C(F)(F)C(F)(F)C(F)(F)c1cc(-c2ccccc2)n[nH]1 | 83.3% (active)
Cc1c(NC(=O)C(C)OC(=O)CC2Sc3ccccc3NC2=O)c(=O)n(-c2ccccc2)n1C (stereo unspecified) | -14.3%
COC(=O)c1c(-c2cccs2)csc1NC(=O)CN1CCOCC1 | -10.4%
O=c1[nH]c(Cc2ccccc2)nc2c1oc1ccccc12 | -7.5%
CCOc1ccc(-c2n[nH]c(C)c2Oc2ccc(OC)cc2)c(O)c1 | 5.9%
O=C(Nc1ccc2nc(-c3ccco3)c(-c3ccco3)nc2c1)N1CCCCCC1 | 29.1%
Cc1c(NC(=O)Nc2cccc(Cl)c2)c(=O)n(-c2ccccc2)n1C | -2.1%
Cc1ccc(S(=O)(=O)c2c(N)n(/N=C/c3ccco3)c3nc4ccccc4nc23)cc1 | 38.7%
N=c1c(S(=O)(=O)c2ccccc2)cc2c(=O)n3ccccc3nc2n1Cc1ccco1 | -0.3%

Structure (SMILES) | cytotoxicity
Cc1ccc(C2CC(=O)c3cnc(N4CCN(c5ccccc5)CC4)nc3C2)cc1 (stereo unspecified) | 9.3%
CCCc1[nH]nc2c1C(c1ccccc1OC)C(C#N)=C(N)O2 (stereo unspecified) | 4.9%
CCOc1ccc(-c2nnn(CC(=O)Nc3cc(OC)cc(OC)c3)n2)cc1OCC | 8%
Cc1ccc(NC(=O)Cn2c(C)cc(C)c(C#N)c2=O)c(Cl)c1 | -6.5%
COCCOC(=O)c1[nH]c2c(c1C)C(=O)CC(c1ccc(N(C)C)cc1)C2 (stereo unspecified) | -10.9%
O=C(c1ccco1)N(CCCN1CCOCC1)c1nc(-c2ccc(F)cc2)cs1 | 11.3%
O=C(Cn1cnc2ccccc2c1=O)NCc1ccco1 | -1%
COc1ccc(CN(C2CCCC2)S(=O)(=O)c2ccc(-n3cnnn3)cc2)cc1OC | -39.1%
CCOc1ccccc1NC(=O)CN(c1cc(C)cc(C)c1)S(=O)(=O)c1c(C)noc1C | 6.7%
O=C(NCc1ccc(Cl)c(Cl)c1)c1ccco1 | -4.6%
Cc1c(NC(=O)Nc2ccc(Cl)cc2)c(=O)n(-c2ccccc2)n1C | -19.8%
N#CC1=C(N)Oc2nc(-c3ccccc3)[nH]c2C1c1cccnc1 (stereo unspecified) | 3.4%
O=C(Nc1ccccc1N1CCCC1)c1ccco1 | 3.9%
COc1ccc(OC)c(C2=Nn3c(nnc3-c3cc(OC)c(OC)c(OC)c3)SC2)c1 | 4.4%
CC/C(=N\O)c1ccc(OC)c(OC)c1 | -4.4%
O=C(Nc1ccc(Cl)c(Cl)c1)N1CCSC1c1ccco1 (stereo unspecified) | 62.5% (active)
COc1ccc(C(NC(C)=O)c2ccc3cccnc3c2O)c(OC)c1 (stereo unspecified) | 11.7%
CC(=NC1CCCC1)c1c(C)[nH]n(-c2nc3ccccc3s2)c1=O | -9.3%
O=S(=O)(NCc1cccs1)c1cccc2cccnc12 | -9.6%
CCCc1nc(N2CCOCC2)c(C#N)c2c1CCCC2 | -18.8%
c1ccc(COc2ccc(Nc3ncnc4nc[nH]c34)cc2)cc1 | -3.8%
Cc1ccc(-n2c(=O)cc(N3CC(C)CC(C)C3)[nH]c2=O)cc1 (stereo unspecified) | -15.2%
CCOC(=O)C1CCN(Cc2c(O)ccc3ccccc23)CC1 | -5.8%
Cc1cc(C(=O)N2CCN(c3ncccn3)CC2)c(C)o1 | 2.2%
CC1Cc2ccccc2N1C(=O)CSc1ncccc1C(=O)O (stereo unspecified) | -4.3%

Source: PubChem BioAssay AID430 (Sanford-Burnham Center for Chemical Genomics, 2006)
